hcDAF12 agonist: activates DAF-12 receptor from parasite H. contortus | AID 652067 | HEK293 hcDAF-12 lit1-tk-luc reporter, luminescence; 0% DMSO, 100% Δ7-dafachronic acid | activation, % at 6.8 µM | 1.4% of 370,000 active;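 active means activation above the mean of all tested compounds plus 3 SD, cut at about 5.5% in these data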;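 further: 100% = response to 3 µM Δ7-dafachronic acid high control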
hgDAF12 agonist: activates the H. glycines DAF-12 receptor ligand-binding domain; 1.8% of 370,000 active; HEK293 GAL4-hgDAF12 UAS-luciferase reporter, agonist luminescence; normalized to butyrate control; activation, % at 6.8 µM;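 active means activation above a cutoff set at the mean of all screened compounds plus 3 SD, cut at about 10% in these data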;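 further: 0% = DMSO wells and 100% = sodium butyrate wells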
ssDAF-12 act: activators of S. stercoralis DAF-12 nuclear receptor; HEK293 ssDAF-12/GRIP1 lit1-tk-luc reporter, luminescence; % of 3 µM dafachronic acid response; activation, % at 6.8 µM; 1% of 370,000 active; AID 652126;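 active means activation above the mean over all tested compounds plus 3 SD, cut at about 0.9% in these data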;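 further: 0% = DMSO-only wells and 100% = 3 µM delta7-dafachronic acid wells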
DAX1 inh-1: inhibits human nuclear receptor DAX1. 0.99% of 340,000 active. HEK293 Gal4-DAX1 luciferase reporter, luminescence. inhibition, % at 6.75 µM. AID 504766. P51843;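 active means inhibition above the mean over all tested compounds plus 3 SD, cut at about 4.2% in these data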;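 further: 0% = DAX1-transfected cells with DMSO and 100% = empty-vector control cells with DMSO; inhibition shows as a rise in luminescence from relieved DAX1 repression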
Target sequence (P51843 207-470 limits assumed): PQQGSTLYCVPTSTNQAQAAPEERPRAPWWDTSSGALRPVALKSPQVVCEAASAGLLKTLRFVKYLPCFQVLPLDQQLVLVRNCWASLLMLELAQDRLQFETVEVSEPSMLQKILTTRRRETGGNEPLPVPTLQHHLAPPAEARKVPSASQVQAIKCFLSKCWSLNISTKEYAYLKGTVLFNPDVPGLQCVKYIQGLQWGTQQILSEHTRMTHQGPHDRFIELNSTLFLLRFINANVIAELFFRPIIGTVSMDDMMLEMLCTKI
DAX1 inh-2: DAX1 (NR0B1) inhibition, primary screen | 1.1% of 370,000 active | AID 652010 | HEK293T StAR-luciferase reporter, SF-1/DAX-1 repression relief | inhibition, % at 6.8 µM;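 active means inhibition above the mean over all tested compounds plus 3 SD, cut at about 3.6% in these data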;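 further: 0% = DAX-1 cells with DMSO and 100% = cells lacking DAX-1 with DMSO; higher inhibition means more luminescence from relief of DAX-1 repression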
GAA850 FXN act: increases GAA850 frataxin promoter reporter activity; 0.56% of 360,000 active; activation, % at 6 µM; HEK293 lucGAA850 FXN promoter luciferase reporter, 24 h; percent of 10 µM SAHA response;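 active means activation above the average of all compounds screened plus 3 SD, cutoff fixed separately per campaign, cut at about 7.5% in these data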;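 further: 0% = DMSO wells and 100% = 10 µM SAHA wells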
* = called active by the depositor; . = no result shown. A selection: hits, their analogues and other compounds. The true share with any hit is near 4.5%.

SMILES	hcDAF12 agonist	hgDAF12 agonist	ssDAF-12 act	DAX1 inh-1	DAX1 inh-2	GAA850 FXN act
O=C(Cn1nnc(-c2ccccc2F)n1)Nc1ccc(Cl)c(Cl)c1	-1	3	-1	.	0	.
O=[N+]([O-])c1cc(Oc2cccnc2)cc([N+](=O)[O-])c1	-3	-4	-2	4.4*	-1	4
CN(C)c1ccc(C(=O)NN2C(=O)c3ccccc3C2=O)cc1	0	11*	-1	0	0	0
O=C1CCC[C@H]2[C@@H](Cc3ccccc3)[C@@H](O)CC[C@]23CCCN13	-1	0	-1	.	.	.
O=C(OCC#CCSc1nnc(-c2cccc3ccccc23)o1)c1ccsc1	1	11*	-1	.	.	.
CCCc1cc(C(=O)Nc2cc(Cl)ccc2O)no1	5.6*	11*	0	3	1	5
CCOC(=O)c1c(C)c[nH]c1C	-1	-3	0	.	0	4
COc1ccc2ccccc2c1C=NNC(=O)CN1CCN(Cc2ccccc2)CC1	-1	4	-2	.	-1	.
O=C(OCc1nc2ccccc2s1)c1cc2ccccc2oc1=O	6.2*	4	0.9*	.	1	.
CCCCN(C(=O)NC(=O)Nc1nc2ccc(OC)cc2s1)S(C)(=O)=O	3	8	0	1	1	9.5*
Cc1ccc(C(=O)N/N=C\c2ccc3c(c2)OCO3)cn1	0	1	-1	0	0	0
COc1ccc(C(=O)CC(=O)c2ccccc2O)cc1OC	0	1	-1	2	0	7
O=C(O)CN=C(NS(=O)(=O)c1ccc(Cl)cc1)c1ccc(F)cc1	0	0	-1	6.0*	0	0
CC(=O)c1ccc(NC(=O)C2CCCC2)cc1	-1	1	-1	6.0*	0	2
COc1ccc(C(CC(=O)c2ccc3c(c2)OCO3)C(=O)O)cc1OC (stereo not drawn)	0	1	4.0*	2	-1	2
COCCNC(=O)C1(C)C=CC2(CCCCC2)N1C(=O)c1ccccc1 (stereo not drawn)	0	2	-1	4.7*	0	-2
N#CC1(NC(=O)CSc2nc3ccccc3o2)CCCCC1	-2	0	-1	4.9*	1	0
COc1cccc(C(=O)NCCC2=CCCCC2)c1OC	2	8	1	4.5*	3	3
COc1c(O)ccc(/C=N\NC(=O)c2ccc3c(c2)OCO3)c1[N+](=O)[O-]	-1	1	-1	5.5*	0	0
Cn1c(-c2ccccc2)cnc1SCC(=O)N1CCCc2ccccc21	-2	-2	-2	0	-1	2
O=c1c(Br)c(N2CCCC2)cnn1-c1ccccc1	5.6*	12*	0	0	3	4
O=C(NC1=NC2CCCCC2N1)c1ccccc1 (stereo not drawn)	2	8	0	1	3.8*	0
c1ccc(-c2nnc(-c3ccccc3)o2)cc1	5.9*	12*	1.2*	4.6*	3	7
COc1ccc(Cc2nnc(SCC(=O)Nc3nc(C)cs3)o2)cc1	-1	0	1.0*	1	0	-3
Cn1c(O)c(C2=c3ccccc3=NC2=O)[nH]c1=S	5	1	1.2*	1	0	3
SMILES	hcDAF12 agonist	hgDAF12 agonist	ssDAF-12 act	DAX1 inh-1	DAX1 inh-2	GAA850 FXN act
CC1CCN(C(=O)Cn2c(=O)oc3cc(S(=O)(=O)N4CCCCC4)ccc32)CC1	-1	-1	-1	4.9*	2	-1
Cc1oc2c(C)c3oc(=O)c(CCC(=O)N4C[C@H]5C[C@@H](C4)c4cccc(=O)n4C5)c(C)c3cc2c1C	-4	-5	-1	4.9*	1	1
Cc1ccc(-c2nc3ccsc3c(=O)o2)cc1	5.9*	7	1	0	2	2
CN1/C(=C\C(=O)COC(=O)c2ccccc2O)C(C)(C)c2ccccc21	-1	1	-1	0	0	2
COc1ccc(Cl)cc1N1Cc2ccccc2C1	0	-2	0	2	-1	2
O=C(N[C@H]1C[C@@H]2O[C@H](CO)CC[C@@H]2O[C@@H]1CCc1ccc(-c2cccnc2)cc1)c1cccc(F)c1	0	2	0	.	-1	.
NS(=O)(=O)c1ccc(Nc2nc3ccccc3nc2NS(=O)(=O)c2cccc([N+](=O)[O-])c2)cc1	-1	1	-1	5.0*	0	2
CN(Cc1ccc(F)cc1)C(=O)CN1C(=O)C2(OCCCO2)c2ccccc21	0	0	-1	.	-1	.
CC(C)c1ccc(NC(=O)C2CCCN(S(=O)(=O)c3cnc[nH]3)C2)cc1 (stereo not drawn)	-1	0	-1	5.5*	0	0
c1nc(NCC2CCOC2)c2cc(-c3ccc4c(c3)OCO4)ccc2n1 (stereo not drawn)	-1	2	-1	.	.	.
O=C(O)/C=C/C(=O)Nc1ccccc1-c1ccccc1NC(=O)/C=C/C(=O)O	-2	1	-2	-1	0	-2
CC(C)c1ccc(NC(=O)N(CCc2nc3ccccc3[nH]2)C2CCCC2)cc1	3	0	0.9*	1	0	-4
OC1c2cc(Cl)cc(Cl)c2N=C2CCCN21 (stereo not drawn)	2	1	-1	.	2	1
Cc1c(Cl)cnc(NC(=O)COC(=O)CCS(=O)(=O)c2ccccc2)c1Cl	1	0	-1	0	-1	1
O=C(NCCNCc1ccc(F)cc1)c1ccco1	-1	-2	-2	0	-1	-1
CC(=O)Nc1cccc2c1OCCO2	-1	-1	-1	1	-1	0
Cc1c(-c2cc(Br)ccc2O)nc2cc3c(cc2c1C)OCO3	0	5	-1	4.3*	0	4
c1cnc2nc(CSc3ncn[nH]3)cn2c1	0	-4	-2	3	0	-3
Cc1nn(-c2ccc(F)cc2)c2sc(C(=O)OCC(=O)N3CCC(C)CC3)cc12	1	1	-1	6.3*	-1	0
C=CCN1[C@H](C#N)[C@@H](c2ccc(C#Cc3cccc(OC)c3)cc2)[C@H]1CO	-5	-6	-2	.	-1	.
